About 2,100 (0.58%) of roughly 360,000 compounds were called active. The sample holds actives, similar compounds and a random draw of the others, so the mix is not that of the screen. No stated cut-off is given here; in the data, active means inhibition above about 36%; inactive means the rest.
These molecules were tested against NEDD8-conjugating enzyme Ubc12 (Homo sapiens) + NEDD8-activating enzyme E1 regulatory subunit (Homo sapiens) (UniProt P61081+Q13564) (assay: inhibitors of cullin neddylation, primary screen, biochemical, TR-FRET, uHTS, NAE and Ubc12 (AID 651699)). Details: at 25 µM, active compounds read high.
Chain of NEDD8-conjugating enzyme Ubc12 (Homo sapiens) + NEDD8-activating enzyme E1 regulatory subunit (Homo sapiens) (P61081 whole entry, looked up): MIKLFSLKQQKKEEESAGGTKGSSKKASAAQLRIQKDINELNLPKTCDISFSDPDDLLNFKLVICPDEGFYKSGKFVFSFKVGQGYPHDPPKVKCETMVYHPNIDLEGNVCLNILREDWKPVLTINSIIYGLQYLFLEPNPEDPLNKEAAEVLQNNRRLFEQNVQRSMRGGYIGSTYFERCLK
Chain of NEDD8-conjugating enzyme Ubc12 (Homo sapiens) + NEDD8-activating enzyme E1 regulatory subunit (Homo sapiens) (Q13564 whole entry, looked up): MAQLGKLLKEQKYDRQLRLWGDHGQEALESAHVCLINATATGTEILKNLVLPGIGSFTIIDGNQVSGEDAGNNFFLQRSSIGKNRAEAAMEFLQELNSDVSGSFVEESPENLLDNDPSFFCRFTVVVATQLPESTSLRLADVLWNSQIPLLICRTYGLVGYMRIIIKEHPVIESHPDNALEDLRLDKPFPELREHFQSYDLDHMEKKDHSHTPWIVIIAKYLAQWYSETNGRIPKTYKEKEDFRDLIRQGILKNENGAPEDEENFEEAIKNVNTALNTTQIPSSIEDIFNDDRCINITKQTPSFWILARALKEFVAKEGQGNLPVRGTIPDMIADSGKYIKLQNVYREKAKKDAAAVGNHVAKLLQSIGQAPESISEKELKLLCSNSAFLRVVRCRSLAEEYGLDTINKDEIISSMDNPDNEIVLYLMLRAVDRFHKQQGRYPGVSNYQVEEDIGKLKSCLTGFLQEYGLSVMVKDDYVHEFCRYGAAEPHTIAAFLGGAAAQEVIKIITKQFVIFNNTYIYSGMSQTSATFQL

Row | Compound | inhibition
1 | COc1cccc(OC)c1C(=O)NC(=S)N1C[C@H]2C[C@H](C1)c1cccc(=O)n1C2 | -2.07% (inactive)
2 | CCN1C(=O)NC(=O)C2(CCCC2)C1=O | 1.81% (inactive)
3 | CCCCC(=O)N/N=C/c1c(O)n(CCC2=CCCCC2)c(=O)[nH]c1=O | 52.9% (active)
4 | c1ccc2sc(N3CCNCC3)nc2c1 | 1.66% (inactive)
5 | CCCCC(=O)N/N=C/c1c(O)n(CC)c(=S)n(CC)c1=O | -37% (inactive)
6 | CC(=CCOc1ccc2ccc(=O)oc2c1)C1=CC(=O)C(C)(C)O1 | 48.3% (active)
7 | CCC(C)n1c(O)c(/C=N/Nc2nc3c(c(=O)n(C)c(=O)n3C)n2C)c(=O)[nH]c1=S (stereo not given) | 40.5% (active)
8 | CC1(C)Cc2c(C#N)c(N3CCNCC3)nc(-c3ccco3)c2CS1 | 25.7% (inactive)
9 | O=c1[nH]c(=O)n(CCc2ccc(F)cc2)c(O)c1/C=N/N1CCCCC1 | -6.7% (inactive)
10 | CCN1c2nc3c(C)cccn3c(=O)c2CC2(C(=O)N(C)C(=O)N(C)C2=O)C1C (stereo not given) | 41.1% (active)
11 | COC(=O)C1=C(c2ccccc2)C[C@@H]2CC[C@H]1N2C(=O)N1CCCCC1 | -6.19% (inactive)
12 | COP(=O)(NS(=O)(=O)c1ccccc1)OC | -0.79% (inactive)
13 | CC(c1ccccc1)(c1ccccc1)c1ccncc1 | -5.54% (inactive)
14 | COc1ccc2c(c1)[C@]13CCCCC1C(C2)N(C)CC3 (stereo not given in full) | -8.52% (inactive)
15 | COC(=O)CN1C(=O)C2(C(C(=O)OC)=C(N)Oc3ccccc32)C2=C1CC(C)(C)CC2=O (stereo not given) | 0.61% (inactive)
16 | O=C(c1cc(S(=O)(=O)N2CCOCC2)ccc1F)N1CCC2(CC1)OCCO2 | 4.52% (inactive)
17 | COc1ccc(C(=O)C2CCCN(Cc3ccc(C)s3)C2)cc1OC (stereo not given) | 0.31% (inactive)
18 | CN1C2C=C(N(C(=O)c3ccc(Cl)cc3)c3ccccc3)CC1CC2 (stereo not given) | 0.6% (inactive)
19 | O=C(CCC(=O)N1C[C@H]2C[C@@H](C1)c1cccc(=O)n1C2)NCc1ccccc1C(F)(F)F | -4.64% (inactive)
20 | CCCCCn1c(=O)c(C(=O)NCc2ccccn2)c(O)c2ccccc21 | 4.17% (inactive)

— PubChem BioAssay AID651699 (Sanford-Burnham Center for Chemical Genomics, 2012)
